LEDGF integ inh – blockers of LEDGF/p75-dependent integrase strand transfer – biochemical, TR-FRET, high throughput, primary screen. HIV-1 integrase (with human LEDGF/p75). TR-FRET IN-LEDGF/p75 DNA integration, Eu/Cy5. inhibition, % at 3.7 µM. actives 0.64% (n = 370,000);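 active means inhibition above the screen-wide mean plus 3 SD, cut at about 13% in these data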;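 further: signal is the Cy5 over europium emission ratio at 671 and 618 nm; 0% = plate median of compound wells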
MBD2 DNA inh – inhibitors of MBD2 binding to methylated DNA, primary screen, biochemical, TR-FRET, DNA-binding domain, human; MBD2 binding to methylated oligonucleotide; Methyl-CpG-binding domain protein 2 (Homo sapiens), Q9UBB5; inhibition, % at 4.4 µM; actives 0.31% (n = 370,000); in the data active means inhibition above about 13%
Target sequence (Q9UBB5 whole entry, looked up, the tested form may be a part): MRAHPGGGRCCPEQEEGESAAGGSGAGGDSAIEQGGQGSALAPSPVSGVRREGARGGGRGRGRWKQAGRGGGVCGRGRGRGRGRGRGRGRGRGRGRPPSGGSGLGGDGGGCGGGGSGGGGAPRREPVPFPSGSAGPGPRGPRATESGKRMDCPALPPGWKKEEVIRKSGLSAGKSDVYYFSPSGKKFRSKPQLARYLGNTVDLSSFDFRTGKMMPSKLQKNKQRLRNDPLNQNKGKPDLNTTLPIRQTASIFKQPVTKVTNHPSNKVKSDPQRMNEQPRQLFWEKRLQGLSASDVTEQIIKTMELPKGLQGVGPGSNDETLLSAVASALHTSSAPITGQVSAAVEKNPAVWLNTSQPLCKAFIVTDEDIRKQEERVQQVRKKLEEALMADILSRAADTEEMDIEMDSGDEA
PRMT1 inh – PRMT1 methyltransferase inhibitors, primary screen, biochemical, fluorescence polarization | Protein arginine N-methyltransferase 1 (Homo sapiens), Q99873 | recombinant PRMT1, activity-based probe fluorescence polarization | inhibition, % at 2.79 µM | actives 1.3% (n = 370,000) | AID 652257, 2013;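 active means inhibition above about 21% made by adding two undisclosed values, limit read from the data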
UHRF1 MBD2 ctr – UHRF1 methylated DNA binding inhibitors, primary screen, counter-screen for MBD2 inhibitor project, biochemical, TR-FRET, human UHRF1, single concentration. actives 0.75% (n = 370,000). inhibition, % at 4.4 µM. UHRF1 binding to methylated oligo; in the data active means inhibition above about 21%;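 further: UHRF1 SRA domain binding a hemimethylated CpG hairpin DNA probe; 0% = median of test compound wells and 100% = reference inhibitor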
PRMT1 confirm – PRMT1 methyltransferase inhibitors, confirmation, biochemical, fluorescence polarization, triplicate. shares compounds with PRMT1 inh. recombinant His-PRMT1, activity-based probe fluorescence polarization. inhibition, % at 2.79 µM. actives 42% (n = 3,300). AID 687036, 2013;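 active means mean inhibition across replicates above the hit cutoff derived for the earlier primary screen, cut at about 22% in these data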
Starred values were filed as active, the others as inactive; . = not tested or not shown. Hits are enriched below; roughly 2.5% of the tested compounds scored in any of these assays.

SMILES	LEDGF integ inh	MBD2 DNA inh	PRMT1 inh	UHRF1 MBD2 ctr	PRMT1 confirm
CC(=NNC(=S)N1CCCCC1)c1ccccn1	-3	-3	3	-14	.
O=C(O)c1cc(-c2ccco2)nc2cc3ccccc3cc12	4	5	26*	11	22*
CC(C)CN(C(=O)CSc1nc(-c2ccccc2)cn1N)c1c(N)n(Cc2ccccc2)c(=O)[nH]c1=O	0	0	26*	-2	10
S=c1[nH]nc(-c2n[nH]c3c2CCC3)n1N=Cc1c2ccccc2cc2ccccc12	2	1	50*	-7	49*
Cc1[nH]c(=O)[nH]c(=O)c1/C=C/C(=O)O	-3	2	2	4	.
CC(C)N1CC=C2C(C#N)=C(N)C(C#N)(C#N)C(c3ccccc3)C2C1 (configuration not stated)	0	-12	37*	-7	33*
O=S(=O)(c1ccccc1F)N1CCN(Cc2cc3c(cc2O)OCO3)CC1	-3	-4	25*	-3	12
Fc1ccc(-c2n[nH]c(=S)n2/N=C/c2c[nH]c3ccccc23)cc1	-3	-3	31*	-1	22*
CC[N+]1(C)CCC(O)(/C=C/c2ccccc2)C(C(=O)/C=C/c2ccccc2)C1 (configuration not stated)	2	-1	68*	2	49*
CCc1cc2c(COC(=O)CCNS(=O)(=O)c3cccc(C(F)(F)F)c3)cc(=O)oc2cc1O	-6	7	4	2	.
COc1ccccc1-c1cnc(C(O)c2ccccc2)[nH]1 (configuration not stated)	-1	-1	-1	-2	.
Cc1cc(C)cc(Nc2cc(=O)n(C3CCCCC3)c(=O)[nH]2)c1	-1	-7	-5	2	.
Cc1ccc(NS(=O)(=O)c2cc([N+](=O)[O-])ccc2NNC(=S)Nc2cc(C)ccc2C)c(C)c1	-3	-5	5	0	.
COCCNC(=O)C1Nc2ccc(OC(F)(F)F)cc2C2C=CCC12 (configuration not stated)	1	-2	26*	-8	7
CC1CC(C)CN(C(=O)c2ccc(-c3ccc([N+](=O)[O-])cc3)o2)C1 (configuration not stated)	4	1	35*	1	18
CC(=O)Nc1ccc(NC(=O)CSc2ccc(C)cc2)cc1	2	0	-2	-1	.
O=C1CC(=Nc2ccc([N+](=O)[O-])cc2)NN1c1c(Cl)cc(Cl)cc1Cl	-1	3	35*	3	14
CC(C)(C)OC(=O)CC(S(=O)(=O)c1ccccc1)S(=O)(=O)c1ccccc1	2	4	11	-1	.
Cc1cccc2cc3c(N)c(C(=O)N4CCc5ccccc54)sc3nc12	1	0	31*	-2	4
NC(c1csc(Nc2cnccn2)n1)c1ccccc1Cl (configuration not stated)	9	-10	-5	-4	.
Cc1nn(C)c(C)c1N1C(=O)c2cccc3c(Br)ccc(c23)C1=O	-2	0	57*	22*	0
CCn1c(C(=O)N2CCc3ccccc3C2)cc2sccc21	2	6	25*	1	13
O=C(CNCc1ccccn1)Nc1ccc([N+](=O)[O-])cc1C(=O)Nc1ccccc1F	2	2	0	-2	.
COc1cc(N2C(=O)C=CC2=O)ccc1N1C(=O)C=CC1=O	9	4	91*	-1	87*
CC(C)n1ncc2c(C(=O)Nc3ccccc3SCC(N)=O)cc(C3CC3)nc21	0	-1	80*	-2	-3
SMILES	LEDGF integ inh	MBD2 DNA inh	PRMT1 inh	UHRF1 MBD2 ctr	PRMT1 confirm
COC(=O)[C@H]1C[C@@]2(C)c3ccccc3N(S(=O)(=O)c3ccccc3)[C@H]2N1	3	-3	-6	5	.
CC(=O)Nc1c(O)nc(SCC(=O)Nc2cccc(C)c2)[nH]c1=O	0	0	54*	1	3
O=C(NN=C1CCN(Cc2ccccc2)CC1)c1ccccc1	-9	3	2	1	.
CC(C)n1c(CNC(=O)c2ccccc2F)nnc1SCC(=O)NC1CCCCC1	8	-8	33*	6	0
Cc1cc(-c2n[nH]c(=S)n2/N=C/c2c[nH]c3ccccc23)n[nH]1	-2	-1	8	1	.
O=C(NC1CCCCC1)C(c1ccccn1)N(C(=O)c1csnn1)c1ccccc1 (configuration not stated)	0	-5	-1	0	.
NC(=O)C1CCN(CC(=O)Nc2cccnc2Cl)CC1	-4	-1	-1	-2	.
O=C(NC1CCCCC1)C(c1ccc(C(F)(F)F)cc1)n1c(=O)c(-c2ccco2)nc2ccccc21 (configuration not stated)	0	-7	29*	2	15
CCCCSc1cc(=O)[nH]c(N)n1	3	0	-6	-1	.
Cc1ccc(N/C=C2/Sc3ccccc3NC2=O)cc1	2	-1	31*	9	10
COc1ccccc1NC(CC(=O)c1ccccc1)C(=O)OCC(=O)c1ccc(F)cc1 (configuration not stated)	-2	-1	35*	2	16
COc1ccc(N2C(=O)CC(Sc3ccccc3C(=O)O)C2=O)c([N+](=O)[O-])c1 (configuration not stated)	-7	-3	100*	6	55*
O=C1N/C(=C/c2cccn2-c2ccc(F)cc2)C(=O)N1Cc1ccccc1	3	-2	2	-7	.
Cc1cccc(NC(=O)NN(C(=O)c2ccccc2Cl)C(C)(C)C)c1	-4	-3	-1	-1	.
CCC/C=C1/CCCOC(C(=O)NCc2ccccn2)(C(F)(F)F)C1 (configuration not stated)	-3	-1	1	3	.
O=C(NNc1nc(-c2ccccc2)cs1)c1cccs1	-2	1	51*	0	-2
C#CC1(NC(=S)Nc2cccc(OC)c2)CCCCC1	2	2	5	0	.
CNc1[nH]c(=O)[nH]c(=O)c1N=Nc1cc(Cl)ccc1Cl	5	-1	5	0	.
COc1ccc2c(c1)CC/C(=C\C=C\c1ccccc1OC)C2=O	2	0	12	1	.
CN(CC(=O)Nc1cccc(F)c1)C(=O)c1cc(=O)[nH]c2ccccc12	3	3	0	-3	.
Cc1sc2nc(SCC(=O)Nc3cccc(S(N)(=O)=O)c3)[nH]c(=O)c2c1C	3	-6	27*	-1	1
Cc1sc(NC(=S)NC(=O)c2ccco2)c(C#N)c1C	-4	4	49*	6	3
CCOC(=O)C1=C(C)N=c2s/c(=C/c3cccc([N+](=O)[O-])c3O)c(=O)n2C1c1cc(OC)c(OC)c(OC)c1 (configuration not stated)	6	-4	44*	4	40*

From PubChem BioAssay
